Screens: PubChem BioAssay, National Center for Advancing Translational Sciences (NCATS)
SARS PLP yeast = qHTS of Yeast-based Assay for SARS-CoV PLP; S. cerevisiae expressing SARS-CoV PLpro, growth rescue; Potency, µM (top dose mostly 32.9 µM), without a hit: top-dose activity, positive = growth rescue, hits mostly activators; hit rate 0.19% among 330,000; calls by dose curve; further: 0% is about no effect; nearly all actives have a fitted effect of over 55% in size
Pf growth 96h = Primary qHTS for delayed death inhibitors of the malarial parasite plastid, 96 hour incubation; P. falciparum luciferase reporter growth, 96 h; Potency, µM (doses to about 28.7 µM), inactives show at the highest dose activity change, negative = inhibition, actives largely listed as inhibitors; hit rate 6.9% among 320,000; further: on the % scale 0 is the no-effect control and ±100 the full control effect
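Erythrocytes infected with luciferase-expressing P. falciparum were dispensed at 2% hematocrit and 0.05% parasitemia (final), then incubated with compounds 96 hours at 37 C in 5% CO2. Luminescence after detection reagent addition reported growth.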
NS1 function inh = qHTS Assay for Inhibitors of Influenza NS1 Protein Function; AID 2326, 2010; hit rate 0.4% among 270,000; Potency, µM (series often up to 46.1 µM), for the others: at the highest dose activity, positive = more growth; calls by dose curve; further: actives are rising curves; nearly all actives have a fitted effect of over 50% in size
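In this qHTS, NS1 from influenza A is expressed in budding yeast, where it slows growth. Cells are switched from glucose to 2% galactose medium (pH 6.0, -URA), treated with compound, and growth recovery is read at OD600.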
Pf growth 48h = Primary qHTS for delayed death inhibitors of the malarial parasite plastid, 48 hour incubation; P. falciparum luciferase growth in erythrocytes, 48 h; hit rate 5.9% among 310,000; Potency, µM (top dose mostly 28.7 µM), inactives show top-dose activity change, negative = inhibition, usual class: inhibitors; further: on the % scale 0 is the no-effect control and ±100 the full control effect
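Cell-based growth assay: transgenic P. falciparum expressing firefly luciferase, cultured in red cells within RPMI 1640 containing 0.5% w/v Albumax, 24 mM bicarbonate and gentamycin. A drop in luciferase activity indicates inhibition.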
Active calls of the source: *; ? = inconclusive; / = no result shown. Sampled rows, rich in hits. Any-hit rate of the full collection: about 10%. Unless noted, the call rests on the fitted dose curve; in most records, active means well fitted inhibition curve with a large enough effect; inconclusive means small, poorly fitted or top-dose-only effect, or another doubt; inactive means no such curve, though single readings can be large or run the other way. Potency means the concentration at half of the fitted maximal effect.

SMILES	SARS PLP yeast	Pf growth 96h	NS1 function inh	Pf growth 48h
Cc1cc(Cl)c2oc(C(=O)N(C)CCCCN3CCOCC3)c(C)c2c1	-3.5%	?	18.4%	-12.6%
Cc1cccc(NC(=O)c2cc(NC(=O)C3CC=CCC3C(=O)O)ccc2N2CCOCC2)c1 (stereo not drawn)	-3.5%	2.9%	?	-9.3%
COc1ccc(/C=N\NC(=O)c2ccc(-c3ccccc3)cc2)c(OC)c1OC	4.2%	0.828µM*	9.9%	8.9%
CC1CCCN(CCCNS(=O)(=O)c2cc(Br)cc3c2N(C(=O)C2CC2)CC3)C1 (stereo not drawn)	0.6%	21.4%	16.0%	-4.9%
CCOC(=O)C1=C(COC(=O)[C@@H]2CCCN2S(=O)(=O)c2ccc(C)cc2)NC(=O)NC1C (stereo partly drawn)	-0.8%	19.6%	13.0%	14.4%
COC(=O)C(c1ccccc1)N(Cc1cccc(CN(C(C(=O)OC)c2ccccc2)S(C)(=O)=O)c1)S(C)(=O)=O (stereo not drawn)	9.4%	10.4µM*	16.5%	8.28µM*
COc1ccc(C2C3=C(CCCC3=O)Nc3ccc4ncccc4c32)cc1OC (stereo not drawn)	-0.5%	0.294µM*	/	-26.9%
COc1ccc(S(=O)(=O)N2CCCCCC2)cc1NC(=O)Cc1n[nH]c(=O)c2ccccc12	-0.4%	?	/	?
COCCCN(C(=O)CCOc1ccccc1C)c1c(N)n(Cc2ccccc2)c(=O)[nH]c1=O	2.8%	?	/	13.1µM*
CCOC(=O)c1cc(C#N)c(SCc2cccc3ccccc23)nc1C	-1.0%	9.28µM*	10.2%	/
Cc1cccc(N2CCN(C(=O)c3cccs3)CC2)c1C	-6.6%	10.4µM*	-54.4%	-4.3%
CN1C(=S)SC(/[N+]([O-])=C/c2cccnc2)C1(C)C (stereo not drawn)	2.4%	3.7µM*	?	12.4%
CC(C)(C)C(=O)NC1CCN(CC(=O)Nc2ccc3c(c2)OCO3)CC1	-9.7%	-14.7%	-14.5%	-7.9%
COc1ccc(-c2cc(C)no2)cc1S(=O)(=O)NCC1CCN(Cc2cc(C)ccc2C)CC1	?	?	-5.2%	?
Cn1cc(C(=O)NC2CCCCCCC2)c(=O)c2cc(S(=O)(=O)N3CCCC3)ccc21	8.0%	8.28µM*	-6.0%	?
Cc1nnc(SC(C)C(=O)Nc2ccc(Cl)cn2)n1Cc1ccccc1 (stereo not drawn)	0.7%	4.0%	-5.5%	1.9%
Cc1ccc(NC(=O)C2CCCN(C(=O)c3ccc(Cl)cc3)C2)cc1S(=O)(=O)N1CCOCC1 (stereo not drawn)	3.6%	7.38µM*	/	?
CC1CCN(C(=S)c2cn(Cc3ccccc3F)c3ccccc23)CC1	10.4%	13.1µM*	-9.7%	7.38µM*
CCOc1ccc(S(=O)(=O)NCCC(=O)NCC(c2ccco2)N2CCCCC2)cc1 (stereo not drawn)	-6.8%	?	/	?
O=C(Nc1nn[nH]n1)c1nc(-c2ccccc2)cc(=O)[nH]1	/	/	0.0%	/
CCn1cc(C(=O)NCc2ccncc2)c(=O)c2cc(F)c(N3CCN(C(=O)c4ccco4)CC3)cc21	0.5%	10.4µM*	-12.0%	6.57µM*
COc1cc(CNC2CCCCCCC2)ccc1OCC(N)=O	-2.9%	?	-10.5%	-19.7%
CCCC(C)NC(=O)COc1ccc(S(=O)(=O)c2ccc(OCC(=O)NC(C)CCC)cc2)cc1 (stereo not drawn)	-0.4%	?	22.4%	11.7µM*
Cc1cccc(OCC(=O)NCC(=O)N/N=C/c2ccccc2)c1	1.3%	27.0%	6.2%	23.5%
CC(C)(C)OC(=O)N/N=C\c1ccc(OC(=O)c2cccs2)cc1	4.3%	11.7µM*	-23.7%	2.7%
SMILES	SARS PLP yeast	Pf growth 96h	NS1 function inh	Pf growth 48h
COc1ccccc1NS(=O)(=O)c1cc(NC(=O)c2cnccn2)ccc1N1CCOCC1	-0.3%	?	2.3%	11.7µM*
O=C(/C=C/c1ccco1)NC(=S)Nc1ccccc1N1CCOCC1	19.3%	?	-120.5%	13.1µM*
COc1ccc(/C=N/c2oc(C)c(C)c2C#N)c(OC)c1	0.3%	11.7µM*	1.5%	-8.8%
NS(=O)(=O)c1ccc(CCN2C(=O)CCC2=O)cc1	-3.2%	6.2%	6.6%	14.4%
O=C(Cn1nc(-c2ccccc2)oc1=O)OCC(=O)c1ccccc1	8.4%	/	/	/
CC(=O)c1cccc(NC(=O)C(OC(=O)/C=C/c2ccc3c(c2)OCO3)c2ccccc2)c1 (stereo not drawn)	1.2%	/	8.1%	-21.4%
O=C(NCCCN1CCCC1)c1ccc2c(c1)N(Cc1cccc(Cl)c1)C(=O)c1ccccc1S2=O (stereo not drawn)	-9.2%	0.0%	-0.1%	3.29µM*
C=CCN1C(=O)c2ccc(C(=O)N3CCN(S(=O)(=O)c4ccccc4Br)CC3)cc2C1=O	0.4%	-29.6%	/	7.8%
CC(C)(Oc1ccc(Cl)cc1)C(=O)N1CCN(c2ccccn2)CC1	?	/	-26.8%	14.7µM*
CCc1cccc(C)c1NC(=O)C1CCN(C(=O)c2ccc([N+](=O)[O-])cc2)CC1	0.5%	-0.3%	0.6%	-1.0%
CC1CCN(Cc2c(O)ccc3c(=O)c(-c4nc5ccccc5s4)c(N)oc23)CC1	-3.7%	?	17.1%	0.262µM*
Cc1nn(Cc2ccccc2)c(C)c1C(=O)OCC(=O)c1cc(C)n(C2CC2)c1C	-5.3%	/	-1.5%	14.7µM*
Cc1ccc(-c2nnc(-n3nc(C)cc3C)c3ccccc23)cc1	-7.3%	-67.5%	-16.5%	-8.0%
CC(=O)c1c(C)[nH]c(C(=O)OCC(=O)NCCCc2ccccc2)c1C	1.8%	9.28µM*	/	?
Cc1ccc(SCCSc2nc(C)cc(=O)[nH]2)cc1	-1.5%	-13.7%	4.3%	-1.6%
CCN(CC(=O)NCc1ccc(Cl)cc1)C(=O)CCc1ccccc1	-0.2%	-3.0%	-4.8%	-10.9%
CCOC(=O)c1c(NC(=O)CSc2c[nH]c3ccccc23)sc2c1CCCC2	-11.5%	-91.3%	-4.7%	-4.5%
COc1cc(C(Nc2ccc(S(=O)(=O)NCC3CCCO3)cc2)C(=O)NC(C)(C)C)cc(OC)c1OC (stereo not drawn)	-2.8%	?	-7.9%	2.08µM*
O=C(O)CNS(=O)(=O)c1ccc2c(c1)Cc1cc(S(=O)(=O)NCC(=O)O)ccc1-2	-3.0%	4.4%	-5.3%	0.6%
COc1cccc(/C=N/N2CCN(C3c4ccccc4-c4ccccc43)CC2)c1O	-3.5%	?	-2.7%	13.1µM*
CCCCc1ccc(-n2c(Cc3cccs3)n[nH]c2=S)cc1	-3.3%	?	11.2%	-12.1%
CCOc1ccc(N(CC(=O)Nc2cccnc2)S(=O)(=O)c2ccc(C)cc2)cc1	-6.5%	2.1%	/	13.1µM*
CCNC(=S)N1CCN(S(=O)(=O)c2cccc(C(F)(F)F)c2)CC1	4.7%	?	3.1%	-10.4%
N#CCCNS(=O)(=O)c1ccc(C(=O)OCCCOC(=O)c2ccc(S(=O)(=O)NCCC#N)cc2)cc1	-2.1%	13.4%	0.9%	23.2%
O=C(NCCC(=O)N1CCC2(CC1)NCCc1[nH]cnc12)c1cccc(Cl)c1	-1.2%	5.8%	-7.5%	1.2%
C=CCn1c(NC(=O)c2ccccc2)nc2ccccc21	-4.0%	11.7µM*	-40.9%	?
